Shown are actives, neighbours in structure and some others; about 10% of the full set was active somewhere.
KB-V1 cytotox: kills drug-selected multidrug resistant KB-V1 cells; KB-V1 MDR cells viability, CellTiter-Glo, 72 h; actives 3.4% (n = 400,000); Potency, µM (titrated, usually from 46.1 µM), usual class: cytotoxic; AID 1347076; further: on the % scale 0 is the no-effect control and ±100 the full control effect; nearly all actives have a fitted effect of over 60% in size
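Compound-treated KB-V1 multidrug-resistant cells, 72 h, 37 degrees C; viability by CellTiter-Glo. Fitted qHTS curves give the values.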
RORgamma inh: blocks mouse ROR gamma transcriptional activity | Drosophila S2 Gal4-RORgamma UAS-luciferase reporter, 20 h | actives 5.4% (n = 310,000) | Potency, µM (series often up to 53.6 µM), for the others: at the top dose activity change, negative = inhibition, most hits filed as inhibitors | P51450 | AID 2551; further: on the % scale 0 is the no-effect control and ±100 the full control effect; nearly all actives have a fitted effect of over 60% in size
Target sequence (P51450 whole entry, looked up, the tested form may be a part): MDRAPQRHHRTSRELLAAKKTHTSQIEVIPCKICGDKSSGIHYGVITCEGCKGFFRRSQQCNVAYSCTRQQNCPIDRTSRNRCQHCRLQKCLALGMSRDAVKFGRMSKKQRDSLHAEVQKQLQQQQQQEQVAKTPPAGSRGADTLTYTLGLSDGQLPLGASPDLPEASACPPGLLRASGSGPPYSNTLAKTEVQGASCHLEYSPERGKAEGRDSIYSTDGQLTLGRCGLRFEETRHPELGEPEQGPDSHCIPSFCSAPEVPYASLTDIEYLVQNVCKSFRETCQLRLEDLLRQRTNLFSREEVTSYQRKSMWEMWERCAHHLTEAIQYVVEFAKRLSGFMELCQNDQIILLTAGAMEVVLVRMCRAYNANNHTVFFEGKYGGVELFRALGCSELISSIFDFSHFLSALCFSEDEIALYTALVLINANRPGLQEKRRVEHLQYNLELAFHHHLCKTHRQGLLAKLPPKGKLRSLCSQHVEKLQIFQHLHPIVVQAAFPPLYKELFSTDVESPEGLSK
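Luciferase reporter read in Schneider cells carrying Gal4-RORγ (mouse) and UAS-Photinus luciferase; cells given compound 1 h before 700 uM copper sulfate induction, then incubated 20 h at ambient temperature.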
MCF10A rerep: induces DNA re-replication in MCF 10a normal breast cells | actives 2.9% (n = 350,000) | MCF 10A DNA re-replication, Hoechst nuclear intensity, 48 h | Potency, µM (doses to about 46.1 µM), inactives show at the top dose activity, positive = re-replication, hits mostly activators; further: % of control where 0% means no effect; nearly all actives have a fitted effect of over 50% in size
Gal4-VP16 FLuc: inhibits Gal4-VP16 luciferase reporter, ROR gamma counter-screen; actives 3.5% (n = 310,000); AID 2546; Drosophila S2 Gal4-VP16 UAS-luciferase, luminescence, 20 h; Potency, µM (titrated, usually from 53.6 µM), without a hit: at the top dose activity, negative = inhibition, actives largely listed as inhibitors;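 further: Gal4-VP16 expression switched on by copper sulfate through the metallothionein promoter; on the % scale 0 is the no-effect control and ±100 the full control effect; nearly all actives have a fitted effect of over 50% in size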
SW480 rereplic: induces DNA re-replication in SW480 colon adenocarcinoma cells; SW480 DNA re-replication, Hoechst DNA content imaging, 48 h; Potency, µM (top dose mostly 46.1 µM), inactives show at the top dose re-replication activation, hits mostly activators; actives 1.8% (n = 340,000); further: % of control where 0% means no effect; nearly all actives have a fitted effect of over 55% in size
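Hoechst fluorescence of nuclei (405 nm excitation, 500-530 nm emission) measured by plate-scanning imager after 48 hr compound exposure at 37 C; re-replication scored as increased number of nuclei with elevated intensity.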
KB-3-1 tox: kills parental KB-3-1 adenocarcinoma cells | KB-3-1 viability, CellTiter-Glo ATP luminescence, 72 h | Potency, µM (doses to about 46.1 µM), usual class: cytotoxic | actives 1.4% (n = 400,000) | AID 1347075; further: on the % scale 0 is the no-effect control and ±100 the full control effect; nearly all actives have a fitted effect of over 60% in size
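Cytotoxicity in the drug-sensitive parental line KB-3-1 was scored as loss of CellTiter-Glo luminescence following 72 h incubation with compound. Values come from curve fitting of normalized concentration-response data.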
An asterisk follows results filed as active; i = inactive; ? = inconclusive; / = no result shown; [ ] = another dose, or the depositor's remark. The call rests on the fitted dose curve; in most records, active means well fitted curve in the direction sought with a large enough effect; inconclusive means small, poorly fitted or top-dose-only effect, or another doubt; inactive means no such curve, though single readings can be large; an effect the other way counts as inactive or inconclusive. Potency means the concentration at half of the fitted maximal effect.

SMILES | KB-V1 cytotox | RORgamma inh | MCF10A rerep | Gal4-VP16 FLuc | SW480 rereplic | KB-3-1 tox
COc1ccc(-n2c(=S)[nH]c3cc(C(=O)N(C)Cc4ccccc4)ccc3c2=O)cc1 | ? | 7.9µM* | -1% | ? | -11% | i
CC(C)[C@H](NC(=O)OC(C)(C)C)[C@@H](O)CC(=O)C(C)(C)C | / | 16%[10 µM] | / | -5%[10 µM] | / | /
Cc1cc(C)cc(NC(=O)N2CCN(C)c3ncccc32)c1 | i | / | / | / | / | i
CCCCCCCCN1C(=O)[C@H](CC(=O)NCCCN2CCCC2=O)C[C@@]2(C(=O)OC)CC(C)(C)CC=C12 | i | / | / | / | / | i
CCOc1ccc(-c2cccc(NS(=O)(=O)c3ccccc3C(F)(F)F)c2)nn1 | i | / | / | / | / | i
COC(=O)c1ccc(NC(=O)CCS(=O)(=O)c2ccc(Br)cc2)cc1 | i | 8% | -4% | 11µM* | 3% | i
CCc1cccc(NS(=O)(=O)c2ccc3c(c2)oc(=O)n3C)c1 | 4.6µM* | 36% | 6% | -20% | -6% | ?
C/C=C1\COC(C(=O)NCCN2CCCC2)(C(F)(F)F)C=C1C=C1CCCCC1 (stereo unspecified) | i | -18% | 6.5µM* | -2% | ? | i
Cc1cc(C)c2sc(NNC(=O)c3ccc(S(=O)(=O)N4CCc5ccccc5C4)cc3)nc2c1 | i | 4.5µM* | ? | 5µM* | 5.2µM* | ?
O=C(NCC(O)c1nc2ccccc2[nH]1)c1cc2ccccc2[nH]1 (stereo unspecified) | i | / | / | / | / | i
CCCNC(=O)c1ccccc1NC(=O)c1nsc2ccccc12 | i | / | / | / | / | i
Cc1ccccc1-n1c(-c2ccncc2)n[nH]c1=S | i | 13µM* | 0% | -18% | -8% | i
Cc1ccccc1CS(=O)(=O)c1ncc(Cl)c(C(=O)Nc2ccc(F)cc2)n1 | i | ? | ? | ? | -4% | i
Oc1cccc(/C=N/n2c(C3CCCCC3)n[nH]c2=S)c1 | ? | ? | -14% | -4% | 0% | i
CCOc1ccc(NC(=O)Cn2c(=O)n(-c3cccc(Cl)c3)c(=O)c3c2c2cc(C)ccc2n3C)cc1 | ? | / | / | / | / | i
CCOc1cc(NC(=S)Nc2ccccc2)c(OCC)cc1NC(=O)c1ccccc1 | i | 1.8µM* | 19% | 10µM* | 13% | i
CCc1ccc(Nc2ccc3nonc3c2[N+](=O)[O-])cc1 | i | / | -1% | / | -93% | i
CCOc1ccccc1C1NC(c2ccc3c(c2)OCO3)=CC(c2ccccc2O)N1 (stereo unspecified) | i | / | / | / | / | i
CC(NC(=O)/C(=C/c1ccc(OC(F)F)cc1)c1ccccc1)c1ccccc1 (stereo unspecified) | 6.5µM* | ? | ? | ? | 19% | ?
Cc1cc[n+](C2=C([O-])c3ccccc3C(=O)/C2=N\S(=O)(=O)c2cccs2)cc1C | i | 16µM* | 21µM* | 11µM* | ? | i
Cc1nc(-c2ccccc2)sc1C(=O)O | i | -33% | -14% | -17% | -18% | i
CCOc1ccc(S(=O)(=O)n2cc(-c3ccccc3)c(N)n2)cc1 | i | 32% | -6% | -16% | -1% | i
C(=N\Nc1nc2ccccc2s1)/c1ccccn1 | ? | 0.1µM* | ? | -95% | ? | ?
O=c1c2cc(Br)ccc2nc(-c2ccccc2)n1O | i | ? | 9% | ? | -1% | i
CCOCCCNC(=O)C(NC(=O)Cc1cccs1)c1ccc(Cl)cc1 (stereo unspecified) | ? | ? | 2% | 13µM* | 1% | i
CCCc1cc(=O)[nH]c(SCC(=O)c2cc(C)n(CC(F)(F)F)c2C)n1 | 16µM* | 3% | 21% | -2% | -5% | i
O=C(CSc1ncnc2c1cnn2CCc1ccccc1)Nc1cccc(C(F)(F)F)c1 | i | 1% | ? | -2% | -6% | i
CCOC(=O)N1CCC(NC(=O)c2ccc3c(c2)N=C(C)c2c(C)ccc(C)c2S3)CC1 | 5.2µM* | ? | 23% | 0% | 7.3µM* | 2.1µM*
